Bioassay records from PubChem BioAssay.
Shown are actives, neighbours in structure and some others; about 8% of the full set was active somewhere.
Lassa entry inh: inhibitors of Lassa virus binding or cell entry | Lassa virus pseudotype entry inhibition, cell reporter | Potency, µM (series often up to 37.9 µM), most hits filed as inhibitors | hit rate 1.2% among 300,000; calls by dose curve; tested in HEK293 cells; also: nearly all actives have a fitted effect of over 50% in size
Marburg entry inh: inhibitors of Marburg virus binding or cell entry; Marburg virus pseudotyped entry inhibition, cell reporter; Potency, µM (highest dose often 37.8 µM), usual class: inhibitors; hit rate 1.8% among 300,000; calls by dose curve; tested in HEK293 cells
FMDV inh: foot and mouth disease virus antiviral activity; FMDV antiviral cell-based qHTS; Potency, µM (top dose mostly 57.9 µM), hits mostly inhibitors; hit rate 1.2% among 410,000; calls by dose curve; tested in HEK293T cells; also: read-out not given here; nearly all actives have a fitted effect of over 45% in size
HCV inh: inhibitors of hepatitis C virus infection; Huh7.5.1 HCVcc-Cre infection, luciferase reporter, 44 h; Potency, µM (titrated, usually from 41.8 µM), hits mostly inhibitors; hit rate 3.4% among 340,000; active = well fitted inhibition curve with a large enough effect; inconclusive = small, poorly fitted or top-dose-only effect, or another doubt; inactive = no such curve, though single readings can be large or run the other way
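Antiviral activity was scored by luciferase reporter output from cells infected with HCVcc-Cre (~0.5 moi) in presence of compound, 44 h infection period, cells seeded 1,000/well 4 h prior.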
SARS PLpro yeast: SARS-CoV PLP inhibition in yeast; S. cerevisiae expressing SARS-CoV PLpro, growth rescue; Potency, µM (titrated, usually from 32.9 µM), hits mostly activators; hit rate 0.19% among 330,000; calls by dose curve; also: nearly all actives have a fitted effect of over 55% in size
HCMV inh: blocks human cytomegalovirus replication. HFF cells, HCMV-luciferase reporter, 72 h; hits give low values. activity change, negative = inhibition, % at 57.5 µM. hit rate 4.5% among 410,000; in the data active = activity change below about -60%; inconclusive = no clear call, values can overlap the other calls; inactive = above about -39%
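Inhibition of viral replication was scored as loss of reporter luminescence in HFFs infected with HCMV-luciferase (MOI 1 PFU/cell) for 72 h; compounds tested at 2 doses, normalized to buffer and Salinomycin controls.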
Of the large screens only hits and unclear results are named; the others gave an inactive call.

CC1CCN(CCCC(=O)c2ccc(F)cc2)CC1	none (no result: Lassa entry inh, Marburg entry inh, HCV inh, SARS PLpro yeast, HCMV inh)
COc1cccc(CN2CCc3nnc(CCc4ccccc4)n3CC2)c1OC	none (no result: Lassa entry inh, Marburg entry inh, HCV inh, SARS PLpro yeast, HCMV inh)
COc1ccccc1Cn1c(=O)c2ccccc2n2c(SCc3csc(C)n3)nnc12	none (no result: FMDV inh)
Cc1cc(C)c(NC(=O)c2ccc3c(c2)NC(=O)C(C)S3)c(C)c1 (centres undefined)	FMDV inh inconclusive, HCV inh inconclusive (no result: Lassa entry inh, Marburg entry inh)
O=C(CSc1nc(-c2ccco2)cc(C(F)(F)F)n1)NC1CCCC1	HCV inh inconclusive, HCMV inh -68 (no result: Lassa entry inh, Marburg entry inh)
Cc1[nH]c2ccccc2c1/C=N/Nc1ccccn1	none (no result: Lassa entry inh, Marburg entry inh, FMDV inh, HCV inh)
COC(=O)c1ccccc1NC(=O)CCCOc1cc(=O)n(C)c2ccccc12	HCMV inh -99 (no result: Lassa entry inh, Marburg entry inh, HCV inh, SARS PLpro yeast)
CN(Cc1ccccc1)C(=O)Cn1c(=O)oc2cc(S(=O)(=O)NCc3ccccc3)ccc21	HCV inh 14.1µM, HCMV inh -71.0 (no result: Lassa entry inh)
COc1ccccc1-c1cc(-c2ccccc2)nc(SC(C(N)=O)c2ccccc2)c1C#N (centres undefined)	Lassa entry inh inconclusive, Marburg entry inh 15µM, HCV inh inconclusive, HCMV inh inconclusive
CCOc1ccc(CC2c3cc(OCC)c(OCC)cc3CCN2C(=O)c2cc(OC)c(OC)c(OC)c2)cc1OCC (centres undefined)	Lassa entry inh 2.1µM, Marburg entry inh inconclusive, FMDV inh inconclusive, HCV inh inconclusive
CC(=O)Nc1ccc(/C=C/C(=O)c2ccc3c(c2)OCCO3)cc1	none
FC(F)(F)c1cc(-c2ccco2)nc(NCc2ccccc2)n1	HCV inh inconclusive
CN(C(=O)c1cccc(NC(=O)Cc2ccc(NC(=O)C3CCCN(C(=O)CCc4ccccc4)C3)cc2)c1)C1CCCCC1 (centres undefined)	FMDV inh 14µM, HCV inh 3.2µM, HCMV inh -75 (no result: Lassa entry inh, Marburg entry inh, SARS PLpro yeast)
COc1ccc2c(c1)[C@@H](NC(=O)OCc1ccccc1)[C@H](C)[C@@H](c1ccccc1)N2C(=O)Nc1ccc(C(F)(F)F)cc1	none (no result: Lassa entry inh, Marburg entry inh, FMDV inh, HCV inh, SARS PLpro yeast)
CCCN(CCC)CCCNC(=O)Cn1cnc2sc(C)c(S(=O)(=O)N3CCC(C)CC3)c2c1=O	none
COc1ccc(C2c3c(ncn(CCCO)c3=N)Oc3ccc4ccccc4c32)cc1OC (centres undefined)	Lassa entry inh inconclusive, HCV inh inconclusive
CCc1c(C)nc2ncnn2c1N1CCCC(C(=O)NCCc2ccccc2)C1 (centres undefined)	none
CC(Oc1ccc(Cl)cc1)C(=O)Nc1ccccc1N1CCOCC1 (centres undefined)	Lassa entry inh inconclusive, Marburg entry inh 13µM, HCV inh inconclusive
CCc1ccc(/C=C2\SC(=S)N(CCCC(=O)Nc3ccc(C(=O)O)cc3)C2=O)cc1	HCMV inh -93 (no result: Lassa entry inh, Marburg entry inh)
CC(C)Cn1c(=O)c2ccccc2n2c(CCC(=O)NCc3ccccc3Cl)nnc12	none (no result: Lassa entry inh, HCV inh, SARS PLpro yeast)
CN1CCN(c2ncc3nc(-c4cn(C)c5ccccc45)c(=O)n(-c4ccccc4)c3n2)CC1	none (no result: Lassa entry inh, Marburg entry inh, HCV inh, SARS PLpro yeast, HCMV inh)
CCc1ccc(NC(=S)/N=C(\N)Nc2nc(C)c3cc(CC)ccc3n2)cc1	Lassa entry inh inconclusive, Marburg entry inh inconclusive, FMDV inh inconclusive, HCV inh 16µM
COc1ccc(C)cc1NC(=O)C1CCN(S(=O)(=O)c2cc(Br)cc3c2N(C(C)=O)CC3)CC1	Lassa entry inh inconclusive (no result: HCV inh, SARS PLpro yeast)
O=C1c2ccccc2NC(c2ccc(Cl)cc2Cl)N1Cc1ccccc1 (centres undefined)	FMDV inh inconclusive, HCV inh inconclusive
COC(=O)c1cccc(S(=O)(=O)N(Cc2ccco2)Cc2cc3cc(OC)ccc3[nH]c2=O)c1	Lassa entry inh inconclusive, FMDV inh 22µM, HCV inh inconclusive
CC(C)(C)c1ccc(C(=O)Nc2cccc(C(=O)N3CCOCC3)c2)cc1	HCV inh 5.6µM, HCMV inh inconclusive (no result: Lassa entry inh, Marburg entry inh)
COc1ccc(-n2c(-c3ccc(Br)cc3)c[n+]3c2CCc2ccccc2-3)cc1	Lassa entry inh inconclusive, Marburg entry inh 11.6µM, FMDV inh inconclusive, HCV inh inconclusive, HCMV inh -100.5
CC(=O)Nc1ccc(OCC(O)Cn2c(C)nc3ccccc32)cc1 (centres undefined)	none
CCC(=O)N1CCN(c2ccc(Cl)cc2NC(=O)c2ccc3c(c2)OCCO3)CC1	HCMV inh -61 (no result: SARS PLpro yeast)
COc1ccc(/C=C2\SC(=O)N(CCNC(=O)Cc3coc4cc(OC)ccc34)C2=O)cc1	HCV inh inconclusive, HCMV inh -103
COc1ccc(CN2CCN(C(=O)Cn3ncn4cccc4c3=O)CC2)c(OC)c1OC	FMDV inh inconclusive, HCV inh inconclusive, HCMV inh -64 (no result: Lassa entry inh, Marburg entry inh)
COc1ccc(S[C@]2(C(=O)NCC(F)(F)F)CC(=O)N[C@@H]2c2ccc(OC)cc2)cc1	none (no result: Lassa entry inh, Marburg entry inh, FMDV inh, HCV inh, SARS PLpro yeast)
CC(Nc1ncnc2sccc12)c1ccccc1 (centres undefined)	Marburg entry inh inconclusive, FMDV inh inconclusive, HCV inh 2µM, HCMV inh -85
O=C(Nc1ccc(Cl)c(S(=O)(=O)N2CCOCC2)c1)c1ccc2c(c1)OCO2	Lassa entry inh inconclusive, Marburg entry inh 10µM, FMDV inh 32µM, HCV inh 10µM, HCMV inh inconclusive
COc1ccc(Nc2ncnc3sccc23)cc1	Marburg entry inh inconclusive
CS(=O)(=O)N1CCc2cc(S(=O)(=O)NCCNS(=O)(=O)c3ccc4c(c3)CCN4S(C)(=O)=O)ccc21	none
Cc1cccc(NC(=O)c2ccc(N3CCCCC3)c([N+](=O)[O-])c2)n1	Lassa entry inh inconclusive, Marburg entry inh inconclusive
COc1ccc(CNc2oc(Cc3cccc4ccccc34)nc2C#N)cc1	Lassa entry inh 17.8µM, Marburg entry inh inconclusive, HCV inh inconclusive
Cn1cnc([N+](=O)[O-])c1S(=O)(=O)c1ccc(Cl)cc1	Lassa entry inh 20µM, Marburg entry inh inconclusive, FMDV inh 14.1µM, HCV inh inconclusive
O=C(CCCc1nc2ccccc2s1)N1CCN(S(=O)(=O)c2cccs2)CC1	Lassa entry inh inconclusive, Marburg entry inh 10µM, FMDV inh inconclusive, HCV inh inconclusive
COC(=O)c1cccc(NC(=O)/C=C/c2ccc3c(c2)OCO3)c1	Lassa entry inh 11µM, Marburg entry inh inconclusive, HCV inh inconclusive
COc1ccc(N2CCN(c3nc4cc(C)ccc4cc3C=O)CC2)cc1	HCV inh 11.2µM
Cc1ccc(OCC(=O)NNc2c3ccccc3nc3ccccc23)cc1	Lassa entry inh inconclusive, Marburg entry inh inconclusive, FMDV inh inconclusive, HCV inh 1µM, HCMV inh -95
Cc1nc(N2CCCC2)ncc1C(=O)N1CCN(c2ccc(Cl)cc2)CC1	none (no result: Marburg entry inh, HCV inh, SARS PLpro yeast)
CC(=O)c1cccc(NC(=O)Cc2ccc(NC(=O)N3CCCCc4ccccc43)cc2)c1	none (no result: Marburg entry inh, HCV inh, SARS PLpro yeast)
COc1ccccc1NS(=O)(=O)c1ccc(C(=O)NCc2ccncc2)cc1	HCMV inh active (no result: Lassa entry inh, Marburg entry inh)
COc1ccc(-n2c(CNC(=O)c3cccc(OC)c3OC)nnc2SC)cc1	none (no result: Lassa entry inh, Marburg entry inh, HCV inh, SARS PLpro yeast, HCMV inh)
CCc1nn(CC(=O)NCCc2ccc(Cl)cc2)c(=O)c2cccn12	none (no result: Lassa entry inh, Marburg entry inh)
